In PubChem BioAssay (NCI):
The panel holds about 83,000 compounds, 20% with a hit somewhere; the sample as a whole holds those more often.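 Testing used 96-well plates and a 48-hour single-concentration exposure. Example: -40 means 40% of the starting cells died.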 A number with no mark means an inactive call. Activity calls are given as the source filed them. Rule for the calls: active = growth percent below 10; inactive = the rest.

Tests used:
Assay in all cases: NCI-60 one-dose screen, 48 h (100 = growth as untreated, 0 = no growth, -100 = all killed)
T-47D breast = conditions: 10 µM
BT-549 breast = conditions: 10 µM
MDA-MB-435 melanoma = conditions: 10 µM
SW-620 colon = conditions: 10 µM
MCF7 breast = conditions: 10 µM unless noted
HCT-116 colon = conditions: 10 µM
HCC-2998 colon = conditions: 10 µM
KM12 colon = conditions: 10 µM

Structure (SMILES) | growth (T-47D breast) | growth (BT-549 breast) | growth (MDA-MB-435 melanoma) | growth (SW-620 colon) | growth (MCF7 breast) | growth (HCT-116 colon) | growth (HCC-2998 colon) | growth (KM12 colon)
Cc1ccccc1N=C(c1ccccc1)C1C(=O)c2ccccc2C1=O | 40.4% | 42.6% | 27% | 84.3% | 55.2% | 46.4% | 104% | –
CC1C(=O)c2ccccc2CC1C(=O)O (stereo not given) | 102% | 105% | 108% | 115% | 99.3% | 110% | 89.7% | –
N#Cc1ccc(OC(=O)Nc2ccc(Cl)c(Cl)c2)cc1 | 27.9% | 93.3% | 99.3% | 96.2% | 44.5% | 50% | 87.1% | –
CCCCCCCCCCC1CO1 (stereo not given) | 103% | 109% | 112% | 106% | 92.4% | 102% | 102% | 109%
COc1ccccc1N=Nc1c(O)ccc2cc(S(=O)(=O)O)ccc12 | 91.4% | 99.4% | 108% | 103% | 93.2% | 103% | 96.3% | 104%
O=[N+]([O-])c1ccc(O)c(S(=O)(=O)O)c1 | 96.5% | 128% | 109% | 104% | 102% | 101% | 112% | 111%
COc1cccc(COC(=O)Nc2ccccc2)c1OC | 93.1% | 107% | 91.7% | 114% | 97.6% | 104% | 102% | 106%
CSC[C@H](NC(=O)COc1cccc2cnccc12)C(=O)NC(Cc1ccccc1)C(O)C(=O)N1CSC[C@H]1C(=O)NC(C)(C)C (stereo not given in full) | 111% | 105% | 103% | 105% | 114% | 121% | 108% | 116%
CC[N+](C)(CC)CCO | 93.4% | 99.9% | 100% | 100% | 103% | 105% | 102% | 110%
NCCCN | 98.6% | 106% | 109% | 104% | 96.7% | 109% | 112% | 107%
Nc1ncnc2c1nc(N)n2C1OC(CO)C(O)C1O (stereo not given) | -46.3% (active) | -83.6% (active) | -80.3% (active) | -11.8% (active) | -20.5% (active) | 1.19% (active) | -82% (active) | -77.3% (active)
Cc1ccc(C(=O)NC2c3ccccc3Oc3ccccc32)cc1 | 60.5% | 62.6% | 6.21% (active) | 38.9% | 21.7% | 30.3% | 75.6% | 51.3%
O=C(NN=C1CCCCC1)C(=O)NN=C1CCCCC1 | 99.7% | 100% | 117% | 117% | 92.5% | 106% | 113% | 105%
O=c1[nH][nH]c(=O)c2cc([N+](=O)[O-])ccc12 | 96.1% | 106% | 109% | 101% | 99.8% | 101% | 99.6% | 106%
CC(=O)OCCC(C)CCC=C(C)C (stereo not given) | 98.8% | 102% | 102% | 95.4% | 101% | 100% | 102% | 102%
C/C(=N/NC(N)=O)c1ccco1 | 83.5% | 102% | 107% | 109% | 98.4% | 101% | 92.1% | 102%
COC(=O)Nc1nc2ccc(C(=O)c3ccc(F)cc3)cc2[nH]1 | 112% | 32% | -60.2% (active) | 24.8% | 15.6% | 14.2% | 16.1% | -4.55% (active)
CCOc1ccc(/C=C/C(=O)c2ccccc2)cc1 | 88.8% | 102% | 89.2% | 96.4% | 70.5% | 83.7% | 92.5% | 80.2%

Structure (SMILES) | growth (T-47D breast) | growth (BT-549 breast) | growth (MDA-MB-435 melanoma) | growth (SW-620 colon) | growth (MCF7 breast) | growth (HCT-116 colon) | growth (HCC-2998 colon) | growth (KM12 colon)
COCCCC/C(=N\OCCN)c1ccc(C(F)(F)F)cc1 | 86.4% | 107% | 99.4% | 97.1% | 108% | 101% | 116% | 107%
Cc1cc(N)ccc1-c1ccc(N)cc1C | 98.1% | 92.3% | 102% | 101% | 104% | 105% | 88.4% | 99.7%
Cc1cc(/C=C/c2ccc3cc(N(C)C)ccc3[n+]2C)c(C)n1-c1ccccc1 | -47.3% (active) | -52.2% (active) | -49.8% (active) | 7.4% (active) | -11.6% (active) | -10.3% (active) | 0.715% (active) | -62.1% (active)
C/C(=N\NC(=O)c1ccccc1N)c1ccccc1O | 25.2% | 72.2% | 57.8% | 31.6% | 5.19% (active) | 7.72% (active) | 67.5% | 46.3%
CN(C)C(=O)Oc1cccc([N+](C)(C)C)c1 | 99.8% | 112% | 105% | 108% | 87% | 109% | 106% | 102%
O=C1C[C@H](c2ccccc2)[C@H](c2ccccc2)C1 | 99.1% | 93.7% | 108% | 109% | 99.1% | 99.1% | 104% | 115%
CCc1nc(N)nc(N)c1-c1ccc(Cl)cc1 | 100% | 67.7% | 35% | 27.2% | 67.8% | 25.4% | 75.9% | 82.5%
O=C1OC(=O)C2C1C1(Cl)C(Cl)=C(Cl)C2(Cl)C2C(=O)OC(=O)C21 (stereo not given) | 95.4% | 103% | 101% | 113% | 95.8% | 102% | 108% | 106%
CCOC(=O)CCCC(=O)OCC | 96.4% | 104% | 106% | 102% | 97.9% | 97.9% | 105% | 99.6%
COCCOC(=O)c1ccc(C(C)C)cc1 | 85% | 98.5% | 102% | 104% | 95.6% | 100% | 103% | 101%
c1cc2cccc3c4cccc5cccc(c(c1)c23)c54 | 90.2% | 104% | 111% | 108% | 84% | 103% | 96.7% | 104%
CCN1C(=O)/C(=C/C=C/N(C)c2ccccc2)SC1=S | 79.8% | 80.5% | 93.9% | 106% | 88.6% | 95.1% | 93.6% | 106%
Nc1ccccc1SC(CC(=O)c1ccccc1)c1c(Cl)cccc1Cl (stereo not given) | 69.4% | 68% | 39.7% | 10.2% | 14.8% | -29.7% (active) | 86.9% | 33.1%
CCCCOC(=O)c1ccc(C(C)C)cc1 | 88.7% | 92.1% | 103% | 111% | 94.9% | 85.4% | 107% | 104%
c1ccc(/C(=N\N=C(/c2ccccc2)c2cccs2)c2cccs2)cc1 | 86.7% | 102% | 103% | 98% | 96% | 91.9% | 101% | 97.1%
CC1CCC(C(=O)O)N1 (stereo not given) | 86.4% | 102% | 111% | 113% | 95% | 102% | 97.8% | 106%
c1ccc(Sc2ccccc2)cc1 | 99.6% | 100% | 99.6% | 107% | 97.6% | 110% | 105% | 102%
COC(=O)c1cccc(Br)c1 | 111% | 107% | 94% | 114% | 116% | 97.8% | 107% | 112%
